Among the data in the supplement of paper PMC12819154, “High-throughput peptide-centric local stability assay extends protein–ligand identification to membrane proteins, tissues and bacteria” (Nature Structural & Molecular Biology, 2025) are log2 fold change values, retold here.

Compound in experiment [1]: T1, CN[C@@H]1C[C@H]2O[C@@](C)([C@@H]1OC)n1c3ccccc3c3c4c(c5c6ccccc6n2c5c31)C(=O)NC4 [staurosporine]
Put plainly: log2 fold change of tryptic peptide abundance, ligand vs vehicle (limited proteolysis) (log2 ratio); higher = more trypsin-susceptible (destabilized). Conditions: ligand concentration: 20 uM; sample: K562 cleared lysate; digestion: 4 min, 22 C (HT-PELSA RT4min, Orbitrap Astral).

Compound in experiment [2]: T1, staurosporine
The description is as above. Conditions: ligand concentration: 20 uM; sample: mouse liver crude lysate; replicate design: treated separately.

UniProt Q9R257, sequence (Q9R257 whole entry): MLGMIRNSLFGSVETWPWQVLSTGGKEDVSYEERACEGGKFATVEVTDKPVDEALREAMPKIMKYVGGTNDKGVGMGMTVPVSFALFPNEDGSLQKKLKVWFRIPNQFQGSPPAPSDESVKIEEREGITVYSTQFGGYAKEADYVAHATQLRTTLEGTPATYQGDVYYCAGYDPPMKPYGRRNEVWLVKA
UniProt P07437, sequence (P07437 whole entry): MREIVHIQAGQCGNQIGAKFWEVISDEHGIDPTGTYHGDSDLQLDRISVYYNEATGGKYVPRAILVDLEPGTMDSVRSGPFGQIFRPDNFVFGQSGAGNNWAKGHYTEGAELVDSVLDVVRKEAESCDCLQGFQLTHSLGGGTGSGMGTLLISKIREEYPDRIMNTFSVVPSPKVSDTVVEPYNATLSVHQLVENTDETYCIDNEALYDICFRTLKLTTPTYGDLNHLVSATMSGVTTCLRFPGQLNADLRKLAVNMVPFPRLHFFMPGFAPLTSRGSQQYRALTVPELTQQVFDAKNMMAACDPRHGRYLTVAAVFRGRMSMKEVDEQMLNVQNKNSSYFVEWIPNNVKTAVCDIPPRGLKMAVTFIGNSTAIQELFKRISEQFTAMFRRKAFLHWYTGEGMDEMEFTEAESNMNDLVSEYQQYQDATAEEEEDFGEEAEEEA
UniProt O70589, sequence (O70589 whole entry): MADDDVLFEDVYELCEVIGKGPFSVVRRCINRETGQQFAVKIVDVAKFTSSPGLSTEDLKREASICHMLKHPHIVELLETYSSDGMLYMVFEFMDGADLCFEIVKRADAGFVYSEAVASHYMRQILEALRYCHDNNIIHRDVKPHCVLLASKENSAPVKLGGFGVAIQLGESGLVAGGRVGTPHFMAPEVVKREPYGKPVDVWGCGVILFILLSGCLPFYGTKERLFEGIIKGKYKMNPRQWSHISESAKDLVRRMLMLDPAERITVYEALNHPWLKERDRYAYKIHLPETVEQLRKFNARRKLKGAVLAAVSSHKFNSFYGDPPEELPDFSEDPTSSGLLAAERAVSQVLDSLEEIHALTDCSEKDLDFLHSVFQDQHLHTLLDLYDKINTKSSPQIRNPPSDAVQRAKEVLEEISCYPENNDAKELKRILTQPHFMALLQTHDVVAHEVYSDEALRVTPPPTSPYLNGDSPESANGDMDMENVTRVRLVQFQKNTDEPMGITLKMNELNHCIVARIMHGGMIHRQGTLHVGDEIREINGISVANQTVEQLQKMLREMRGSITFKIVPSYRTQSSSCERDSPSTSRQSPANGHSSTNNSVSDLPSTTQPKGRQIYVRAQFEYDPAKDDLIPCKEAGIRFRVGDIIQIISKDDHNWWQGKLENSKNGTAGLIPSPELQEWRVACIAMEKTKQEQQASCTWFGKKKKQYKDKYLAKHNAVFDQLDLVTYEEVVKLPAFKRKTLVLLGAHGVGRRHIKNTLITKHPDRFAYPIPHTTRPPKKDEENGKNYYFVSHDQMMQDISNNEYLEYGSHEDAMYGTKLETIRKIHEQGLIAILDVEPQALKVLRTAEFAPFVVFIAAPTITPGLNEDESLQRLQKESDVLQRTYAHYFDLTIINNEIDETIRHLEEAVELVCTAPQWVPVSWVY
UniProt O70291, sequence (O70291 whole entry): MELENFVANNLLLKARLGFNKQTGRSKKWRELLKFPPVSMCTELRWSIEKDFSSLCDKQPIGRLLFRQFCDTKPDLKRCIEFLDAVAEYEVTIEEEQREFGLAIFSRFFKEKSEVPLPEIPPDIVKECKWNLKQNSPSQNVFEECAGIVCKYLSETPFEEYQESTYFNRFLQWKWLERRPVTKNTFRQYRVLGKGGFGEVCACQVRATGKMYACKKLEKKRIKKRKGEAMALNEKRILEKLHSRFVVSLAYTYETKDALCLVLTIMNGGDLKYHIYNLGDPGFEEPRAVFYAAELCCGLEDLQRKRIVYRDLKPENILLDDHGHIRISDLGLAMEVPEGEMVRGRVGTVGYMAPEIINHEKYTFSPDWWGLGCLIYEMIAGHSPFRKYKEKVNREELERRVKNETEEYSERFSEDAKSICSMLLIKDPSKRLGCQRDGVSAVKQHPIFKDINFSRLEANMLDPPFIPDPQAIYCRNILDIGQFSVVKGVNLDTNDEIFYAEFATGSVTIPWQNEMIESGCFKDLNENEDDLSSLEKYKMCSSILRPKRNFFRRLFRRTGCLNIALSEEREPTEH
UniProt Q99KG5, sequence (Q99KG5 whole entry): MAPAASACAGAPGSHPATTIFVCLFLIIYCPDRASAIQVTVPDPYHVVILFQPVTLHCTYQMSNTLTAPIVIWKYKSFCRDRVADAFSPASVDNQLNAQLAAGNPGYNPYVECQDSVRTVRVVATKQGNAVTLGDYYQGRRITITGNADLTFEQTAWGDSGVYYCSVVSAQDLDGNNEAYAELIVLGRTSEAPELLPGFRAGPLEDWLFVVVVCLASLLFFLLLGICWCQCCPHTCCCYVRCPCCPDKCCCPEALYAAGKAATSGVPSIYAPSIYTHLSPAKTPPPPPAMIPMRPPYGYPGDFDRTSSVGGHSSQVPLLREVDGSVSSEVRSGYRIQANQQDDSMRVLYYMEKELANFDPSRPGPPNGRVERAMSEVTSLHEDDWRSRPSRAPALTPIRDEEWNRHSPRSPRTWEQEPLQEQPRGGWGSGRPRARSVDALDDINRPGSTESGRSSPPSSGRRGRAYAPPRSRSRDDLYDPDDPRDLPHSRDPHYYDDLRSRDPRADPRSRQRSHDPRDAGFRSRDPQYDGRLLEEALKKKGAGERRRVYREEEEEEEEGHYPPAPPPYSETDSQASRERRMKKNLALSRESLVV
UniProt P84022, sequence (P84022 whole entry, looked up): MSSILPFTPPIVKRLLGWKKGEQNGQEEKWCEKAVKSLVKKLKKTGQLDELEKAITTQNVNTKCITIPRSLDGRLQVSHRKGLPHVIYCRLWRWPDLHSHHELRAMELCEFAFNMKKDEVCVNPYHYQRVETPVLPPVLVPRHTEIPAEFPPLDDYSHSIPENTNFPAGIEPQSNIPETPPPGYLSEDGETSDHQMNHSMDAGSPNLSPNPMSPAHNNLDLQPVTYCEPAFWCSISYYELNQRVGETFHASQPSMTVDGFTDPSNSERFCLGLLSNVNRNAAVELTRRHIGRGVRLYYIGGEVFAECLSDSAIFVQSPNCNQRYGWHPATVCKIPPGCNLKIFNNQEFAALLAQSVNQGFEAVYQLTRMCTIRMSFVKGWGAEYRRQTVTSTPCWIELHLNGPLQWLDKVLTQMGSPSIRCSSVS
UniProt P51174, sequence (P51174 whole entry): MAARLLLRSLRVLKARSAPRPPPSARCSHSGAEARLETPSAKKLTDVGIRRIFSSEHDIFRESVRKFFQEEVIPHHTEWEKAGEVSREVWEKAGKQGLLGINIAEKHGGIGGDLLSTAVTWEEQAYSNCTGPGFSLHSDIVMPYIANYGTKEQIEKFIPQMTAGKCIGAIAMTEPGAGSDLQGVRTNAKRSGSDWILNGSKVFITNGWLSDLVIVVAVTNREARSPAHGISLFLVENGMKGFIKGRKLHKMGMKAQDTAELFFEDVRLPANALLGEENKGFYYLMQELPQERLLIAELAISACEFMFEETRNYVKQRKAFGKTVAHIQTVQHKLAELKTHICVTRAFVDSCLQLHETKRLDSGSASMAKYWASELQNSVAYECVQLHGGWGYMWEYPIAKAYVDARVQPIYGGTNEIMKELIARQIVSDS
UniProt Q63932, sequence (Q63932 whole entry): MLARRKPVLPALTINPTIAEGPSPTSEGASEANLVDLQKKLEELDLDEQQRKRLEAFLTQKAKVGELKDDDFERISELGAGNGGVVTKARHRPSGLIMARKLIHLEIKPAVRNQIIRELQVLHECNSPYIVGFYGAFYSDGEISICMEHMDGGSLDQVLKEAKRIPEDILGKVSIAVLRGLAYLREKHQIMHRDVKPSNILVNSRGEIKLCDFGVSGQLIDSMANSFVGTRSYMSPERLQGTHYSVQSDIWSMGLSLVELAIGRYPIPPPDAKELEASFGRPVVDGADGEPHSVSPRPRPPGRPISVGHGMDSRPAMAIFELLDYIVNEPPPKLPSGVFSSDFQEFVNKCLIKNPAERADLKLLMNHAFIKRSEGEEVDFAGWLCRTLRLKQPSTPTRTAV
UniProt Q8BK48, sequence (Q8BK48 whole entry): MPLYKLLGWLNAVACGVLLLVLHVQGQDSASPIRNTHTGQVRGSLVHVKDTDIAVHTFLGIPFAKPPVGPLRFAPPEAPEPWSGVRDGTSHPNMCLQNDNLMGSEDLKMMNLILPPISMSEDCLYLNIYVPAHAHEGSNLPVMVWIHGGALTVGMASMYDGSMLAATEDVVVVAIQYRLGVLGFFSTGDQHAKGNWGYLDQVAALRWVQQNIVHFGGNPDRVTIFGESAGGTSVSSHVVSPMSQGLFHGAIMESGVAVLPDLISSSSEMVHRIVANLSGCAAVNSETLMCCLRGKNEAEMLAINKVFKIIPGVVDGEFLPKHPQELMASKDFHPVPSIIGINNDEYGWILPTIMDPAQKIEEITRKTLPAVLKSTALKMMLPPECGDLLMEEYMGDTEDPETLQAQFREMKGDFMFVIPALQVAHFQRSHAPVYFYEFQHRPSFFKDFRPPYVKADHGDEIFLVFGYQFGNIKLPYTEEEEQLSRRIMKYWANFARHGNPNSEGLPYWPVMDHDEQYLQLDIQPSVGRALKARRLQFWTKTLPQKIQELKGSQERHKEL

As for “UniProt P07437 (peptide sequence: IREEYPDRIMNTFSVVPSPK, peptide start residue: 155)”, the log2 fold change with staurosporine [1] was -2.5.
As to “UniProt P84022 (peptide sequence: TGQLDELEK, peptide start residue: 45)”, in the experiment with staurosporine [1], the log2 fold change was 0.887.
In the case of “UniProt E9Q414 (peptide sequence: LPQQIHHYLNASDWER, peptide start residue: 2117)”, in the experiment with staurosporine [2], the log2 fold change came out at 0.422.
Still for that read-out and setting: as for “UniProt Q6ZWQ0 (peptide sequence: INDRWQHLFDVIGSR, peptide start residue: 5986)”, the figure is 0.927; as for “UniProt Q8BK48 (peptide sequence: DFRPPYVK, peptide start residue: 447)”, -1.1.
Still for that read-out and setting: as for “UniProt P51174 (peptide sequence: SPAHGISLFLVENGMKGFIK, peptide start residue: 225)”, the figure is 0.439; as for “UniProt O70589 (peptide sequence: FTSSPGLSTEDLKR, peptide start residue: 48)”, -2.83; as for “UniProt Q63932 (peptide sequence: ISELGAGNGGVVTK, peptide start residue: 75)”, -0.512.
On the same count and under the same terms, as for “UniProt Q9R257 (peptide sequence: FATVEVTDKPVDEALR, peptide start residue: 41)”, the figure is -0.672; as for “UniProt Q99KG5 (peptide sequence: VLYYMEK, peptide start residue: 347)”, -0.236; as for “UniProt O70291 (peptide sequence: DLKPENILLDDHGHIR, peptide start residue: 311)”, -1.62.
